G9a block: qHTS Assay for Inhibitors of Histone Lysine Methyltransferase G9a | AID 504332, 2011 | G9a H3K9 monomethylation, AlphaScreen, 2 h | actives 8.8% (n = 350,000) | Potency, µM (highest dose often 102 µM), inactives show at the top dose activity, negative = inhibition, usual class: inhibitors | Histone-lysine N-methyltransferase EHMT2 (Homo sapiens), Q96KQ7; also: % is scaled to controls: 0 for no effect and ±100 for the full control effect; nearly all actives have a fitted effect of over 75% in size
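AlphaScreen read-out: biotin-H3K9 peptide (500 nM) methylation by 20 nM enzyme with 20 uM SAM, 2 h at room temperature after 15 min compound preincubation; anti-monomethyl H3K9 antibody plus donor/acceptor beads, 10 min dark.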
JMJD2A Tudor inh: qHTS Assay for Inhibitors of JMJD2A-Tudor Domain; AlphaScreen JMJD2A-Tudor / H3K4me3 peptide binding; Potency, µM (highest dose often 114 µM), without a hit: at the top dose activity change, negative = inhibition, hits mostly inhibitors; actives 4.4% (n = 390,000); also: % is scaled to controls: 0 for no effect and ±100 for the full control effect; nearly all actives have a fitted effect of over 50% in size
Target sequence (O75164 whole entry, looked up, the tested form may be a part): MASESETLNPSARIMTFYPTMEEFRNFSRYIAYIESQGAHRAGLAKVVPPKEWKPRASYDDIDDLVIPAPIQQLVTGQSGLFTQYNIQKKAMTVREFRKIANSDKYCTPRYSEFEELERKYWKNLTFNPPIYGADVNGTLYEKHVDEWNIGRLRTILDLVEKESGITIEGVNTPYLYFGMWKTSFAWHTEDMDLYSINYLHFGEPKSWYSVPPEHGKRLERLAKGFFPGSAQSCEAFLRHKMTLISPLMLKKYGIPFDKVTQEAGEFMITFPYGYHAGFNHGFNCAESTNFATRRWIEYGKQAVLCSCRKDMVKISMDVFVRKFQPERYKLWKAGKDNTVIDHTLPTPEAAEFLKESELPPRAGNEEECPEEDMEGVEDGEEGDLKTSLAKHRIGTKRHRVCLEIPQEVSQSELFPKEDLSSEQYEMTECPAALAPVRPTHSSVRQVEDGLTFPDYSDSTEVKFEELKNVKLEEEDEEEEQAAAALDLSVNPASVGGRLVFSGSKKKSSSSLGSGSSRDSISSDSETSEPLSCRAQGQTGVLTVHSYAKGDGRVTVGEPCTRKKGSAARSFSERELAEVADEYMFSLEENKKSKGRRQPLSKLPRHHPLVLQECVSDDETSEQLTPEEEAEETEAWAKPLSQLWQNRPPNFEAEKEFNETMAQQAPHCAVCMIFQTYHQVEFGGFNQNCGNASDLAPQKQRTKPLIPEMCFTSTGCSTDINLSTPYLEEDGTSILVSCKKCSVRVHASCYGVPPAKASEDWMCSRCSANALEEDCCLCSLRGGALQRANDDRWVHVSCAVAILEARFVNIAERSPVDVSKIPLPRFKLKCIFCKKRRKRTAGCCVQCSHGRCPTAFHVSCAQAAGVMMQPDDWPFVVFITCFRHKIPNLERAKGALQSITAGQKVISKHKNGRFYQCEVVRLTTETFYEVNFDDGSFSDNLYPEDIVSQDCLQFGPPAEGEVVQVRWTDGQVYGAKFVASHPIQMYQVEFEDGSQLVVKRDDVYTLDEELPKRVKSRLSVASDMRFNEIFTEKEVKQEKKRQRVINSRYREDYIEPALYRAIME
L3MBTL1 block: qHTS Assay for the Inhibitors of L3MBTL1; AlphaScreen L3MBTL1–H3K9me1 peptide binding; Potency, µM (doses to about 57.1 µM), inactives show at the highest dose activity, negative = inhibition, hits mostly inhibitors; actives 0.66% (n = 230,000); AID 485360, 2010; also: % is scaled to controls: 0 for no effect and ±100 for the full control effect; nearly all actives have a fitted effect of over 60% in size
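L3MBTL1 50 nM + b-AHA-H3(1-15)K9me1 75 nM, 30 min RT; compound added, 30 min RT; streptavidin donor/Ni-chelate acceptor beads 10 ug/mL each final, 30 min RT dark; AlphaScreen read.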
BAZ2B block: qHTS Assay for Inhibitors of BAZ2B; AlphaScreen BAZ2B-H3K14Ac peptide displacement; actives 4.4% (n = 360,000); AID 504333, 2011; Potency, µM (doses to about 114 µM), without a hit: top-dose activity change, negative = inhibition, usual class: inhibitors; also: % is scaled to controls: 0 for no effect and ±100 for the full control effect; nearly all actives have a fitted effect of over 60% in size
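Protein-peptide AlphaScreen: BAZ2B 50 nM, b-H3K14Ac 50 nM, 1x PBS pH 7.4 + 0.01% Tween-20. Preincubation 30 min RT; cpd 30 min RT (top 110 uM); beads 20 min RT, light-protected.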
HP1b binding inh: HTS for Inhibitors of HP1-beta Chromodomain Interactions with Methylated Histone Tails. Potency, µM (top dose mostly 114 µM), for inactives: top-dose activity change, negative = inhibition, hits mostly inhibitors. actives 0.56% (n = 390,000). AlphaScreen HP1-beta / biotin-H3K9me3 peptide binding; also: nearly all actives have a fitted effect of over 70% in size
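AlphaScreen: HP1-beta (50 nM) preformed 30 min with biotin-H3(1-18)K9me3 peptide (50 nM) in PBS pH 7.4, 0.01% Tween-20. Compound added for 30 min at RT, then streptavidin donor/nickel chelate acceptor beads (10 ug/mL) for 30 min.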
Sfp inh: qHTS Assay for Inhibitors of Bacillus subtilis Sfp phosphopantetheinyl transferase (PPTase) | 4'-phosphopantetheinyl transferase ffp (Bacillus subtilis), Q9F4F7 | Biochemical Sfp PPTase activity, qHTS | Potency, µM, for the others: largest response in the series, negative = inhibition, most hits filed as inhibitors | actives 3.5% (n = 310,000) | AID 1490, 2009;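 also: the enzyme is Sfp with the accession as filed and its product quenches rhodamine fluorescence; 0% = enzyme reaction without inhibitor and -100% = no enzyme wells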
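Reaction rates are the 30-min fluorescence difference (ex 525, em 598 nm) in wells containing 15 nM Sfp, 5 uM rhodamine-CoA and 12.5 uM BHQ-2-YbbR at pH 7.6 with 10 mM MgCl2.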
Starred values were filed as active, the others as inactive; ? = inconclusive; / = no result given; [ ] = remark or other dose. Compounds with a hit are over-represented: about 12% of the library has one in this group of screens. Calls follow the shape of the dose curve; as a rule, active = well fitted curve in the direction sought with a large enough effect; inconclusive = small, poorly fitted or top-dose-only effect, or another doubt; inactive = no such curve, though single readings can be large; an effect the other way counts as inactive or inconclusive. Potency is read from the fitted curve at half-maximal effect.

SMILES | G9a block | JMJD2A Tudor inh | L3MBTL1 block | BAZ2B block | HP1b binding inh | Sfp inh
CN1CCCN(S(=O)(=O)c2cccc(Cl)c2Cl)CC1 | 45µM* | -7% | -6% | -21% | 35% | 11%
COc1ccc(NC(=O)CSc2c3c(nc4cc(Cl)ccc24)CCCC3)cc1OC | -11%[59 µM] | -29% | -15% | -35% | -2% | 15%
O=c1c2ccccc2nc(COc2ccccc2)n1/N=C/c1ccc(O)c(O)c1 | 3.2µM* | ? | / | 45µM* | -17% | -1%
CCN1C(=O)[C@H]2[C@H]3CN=C(SCC4CC4)N3[C@@](Cc3ccccc3)(C(=O)OC)[C@H]2C1=O | / | 89µM* | 19% | / | 9% | /
CN1c2ccsc2/C(=N/Nc2ccc(F)cc2)CS1(=O)=O | 14µM* | 25µM* | -18% | ? | ? | -13%
NS(=O)(=O)c1ccc(CNC(=O)c2ccc(C(=O)c3ccccc3)cc2)cc1 | / | -17% | -3% | / | 21% | /
CCOc1ccc(C(=O)NCc2ccc3c(c2)CCN3C(=O)c2ccc(C)cc2)cc1OCC | 3%[59 µM] | -19% | / | -10% | 7% | /
COC(=O)C1CCN(C(=O)CSc2nnc(-c3ccccc3)o2)CC1 | 11%[2.33 µM] | 7% | 0% | 10% | 27% | /
CCOC(=O)c1c(C)oc2cc(Cl)c(O)c(CN(C)C)c12 | 11%[59 µM] | ? | -10% | -17% | -20% | -5%
CC(C)c1ccc(/C=N/Nc2ccc(C(=O)O)cc2)cc1 | 10µM* | -25% | -11% | ? | 25% | 1%
COc1ccccc1CCC(=O)Oc1ccc(C#N)cc1OC | 25µM* | 42% | / | 2% | 117% | -9%
CSC(=S)NN=C(C)c1cccc(C)n1 | / | 5µM* | / | / | -25% | /
CC(C)n1nc(C(=O)NNC(=O)c2ccc(OC(F)F)cc2)c2ccccc2c1=O | 3.2µM* | -5% | 7% | -2% | 52% | /
NS(=O)(=O)c1ccc(CCNC(=O)CNCCc2ccccc2)cc1 | 50µM* | 25µM* | / | 50µM* | ? | -10%
Cc1ccc(N2C(S)=C(C#N)C(=O)NC23CCCCC3)cc1 | 28µM* | -22%[57.1 µM] | 3% | -9% | 19% | 20µM*
COc1cccc(CNCCO)c1OCc1ccccc1Cl | 12%[59 µM] | 0% | 7% | 5% | 25% | -15%
CNC(=S)N/N=C/c1ccc(N(C)C)cc1 | / | -28% | -11% | -14% | -8% | -21%
CN1CCN(CCCNC(=O)c2ccc(Cn3c(=S)[nH]c4ccc(Br)cc4c3=O)cc2)CC1 | 32µM* | ? | -14% | ? | 9% | -4%
C[C@H]1C=CC(=O)C[C@H]1c1c(F)cccc1Cl | / | -10% | / | / | 25% | -6%
CCOc1ccc(NCc2ccccc2OCc2cccc(F)c2)cc1 | 10µM* | ? | 1% | ? | 3% | -20%
CC1CCCN(c2ncnc3c2cnn3-c2ccc(Cl)cc2)C1 (stereo unspecified) | 37%[12.7 µM] | 43% | / | 51% | 130% | 13%
CCOc1cc(/C=N/Nc2nc(C)cc(=O)[nH]2)ccc1O | -35%[2.33 µM] | -14% | / | -9% | 39% | ?
Cc1ccc(/C=N/Nc2ccc(Cl)c(C(=O)O)c2)s1 | ? | -25% | -10% | ? | 7% | -14%
CC12CCC(=O)N1C(C(=O)Nc1nc(-c3cc(F)ccc3F)cs1)CS2 (stereo unspecified) | ? | -12% | -7% | -5% | 20% | /
COCc1cc(=O)n2c(-c3ccccc3OC)n[nH]c2n1 | 3.2µM* | -18% | -5% | -28% | 11% | 9%
SMILES | G9a block | JMJD2A Tudor inh | L3MBTL1 block | BAZ2B block | HP1b binding inh | Sfp inh
O=C(NNS(=O)(=O)c1ccc(Cl)cc1)c1cccc(S(=O)(=O)N2CCOCC2)c1 | ? | -7% | / | -18% | 26% | 2%
N#CC1=C(Nc2ccccc2)SC=C(c2ccccc2)N=C1N1CCOCC1 | 50µM* | -18% | / | -1% | 36% | -15%
CN(CCCNC(=O)c1cccc(N2CCCC2=O)c1)c1ccccc1 | 8.9µM* | -27% | -22% | -25% | 14% | -6%
CCCCC1=CC2=C(OC(C)=O)C(=O)C(C)(OC(=O)CCC(=O)OC)C(=O)C2=CO1 (stereo unspecified) | / | / | / | / | / | 17%
COc1ccc(CC(=O)NCc2n[nH]c(=S)n2-c2ccccc2)cc1 | 14µM* | ? | / | -2% | 45% | -2%
CCN1CCCC(OC(=O)C(c2ccccc2)c2ccccc2)C1 (stereo unspecified) | -27%[59 µM] | -27% | -3% | 5% | -3% | 2%
COc1ccccc1-n1c(CNC(=O)COc2ccccc2)n[nH]c1=S | ? | 7.1µM* | / | -1% | 22% | -27%
CC(=O)Nc1ccc(-c2csc(Nc3ccccn3)n2)cc1 | / | -20% | / | -5% | 24% | -27%
O=[N+]([O-])c1cc(C2Nc3cccc4cccc(c34)N2)ccc1Cl | ? | -16% | ? | ? | -3% | ?
OC[C@@H]1[C@@H](c2ccc(F)cc2)C(c2cccc(Cl)c2)=NN1c1ccccc1 | 308% | 165% | 113% | / | 295% | 42%
CN(C)c1ccc(/C=C/c2cc[n+]([O-])cc2)cc1 | 50µM* | / | 0% | -32% | / | 0%
O=C(Nc1c(C(=O)O)[nH]c2ccccc12)c1cccc(C(F)(F)F)c1 | ? | -25% | -6% | -29% | ? | 20%
O=C(CSC1CC(=O)N(CCc2ccccc2)C1=O)Nc1ccc(Br)cc1 (stereo unspecified) | / | -1% | 6% | 5% | 42% | 16%
Cc1cc(C)cc(-n2c(=O)c3sccc3n(CC(=O)NCc3ccco3)c2=O)c1 | -24% | -10% | -14% | -37% | 27% | 8%
